Measurements: PubChem BioAssay (NCATS)
Records with an inconclusive call do not appear. Calls of active or inactive are those of the source. The call rests on the fitted dose curve; in most records, active means well fitted curve in the direction sought with a large enough effect; inconclusive means small, poorly fitted or top-dose-only effect, or another doubt; inactive means no such curve, though single readings can be large; an effect the other way counts as inactive or inconclusive. Where a SMILES comes first, the peptide text is derived from it.

Columns and labels:
[1] = test system: HACAT; test: qHTS assay to identify novel small-molecules to repurpose for Merkel cell carcinoma treatment (AID 1296009); conditions: MCC and control cell lines, CellTiter-Glo viability, 72 h; at 44.8 µM (top of the series) unless noted; further: nearly all actives have a fitted effect of over 60% in size
Summary of the method: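 qHTS format: cells treated with library compounds in DMSO across 8 (NPC) or 11 (MIPE) concentrations. Readout after 72 hr at 37 degree celsius was CellTiter-Glo luminescence.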

[2] = test system: C33A; test: Primary qHTS to identify gynecologic anti-cancer compounds using libraries of approved drugs and bioactive compounds (AID 1345084); conditions: Gynecologic cancer cell panel viability, ATPlite luminescence, 48 h; series mostly up to 57.5 µM; further: on the % scale 0 is the no-effect control and ±100 the full control effect; nearly all actives have a fitted effect of over 55% in size
Summary of the method: (§1)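 Five-concentration response, 48 h; readout is ATP-driven luciferase luminescence.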

[3] = test system: CAOV3; test: as above; conditions: Gynecologic cancer cell panel viability, ATPlite luminescence, 48 h; series mostly up to 57.5 µM
Summary of the method: as §1

[4] = test system: CASKI; test: as above; conditions: Gynecologic cancer cell panel viability, ATPlite luminescence, 48 h; series mostly up to 57.5 µM
Summary of the method: as §1

[5] = test system: Es-2; test: as above; conditions: Gynecologic cancer cell panel viability, ATPlite luminescence, 48 h; series mostly up to 57.5 µM
Summary of the method: as §1

[6] = test system: HeLa; test: as above; conditions: Gynecologic cancer cell panel viability, ATPlite luminescence, 48 h; series mostly up to 57.5 µM
Summary of the method: as §1

[7] = test system: Hek293T; test: as above; conditions: Gynecologic cancer cell panel viability, ATPlite luminescence, 48 h, control line for the selectivity index; series mostly up to 57.5 µM
Summary of the method: as §1

[8] = test system: JEG-3; test: as above; conditions: Gynecologic cancer cell panel viability, ATPlite luminescence, 48 h; series mostly up to 57.5 µM
Summary of the method: as §1

C[C@@H]1O[C@@H](O[C@@H]2\C=C/C=C\C=C/C=C\C[C@H](C)OC(=O)/C=C\[C@H]3O[C@@H]3C[C@H](O)C[C@]3(O)C[C@@H](O)[C@@H](C(=O)O)[C@H](C2)O3)[C@H](O)[C@H](N)[C@@H]1O
inactive: outcome [1] | Potency [2] | Potency [3] | outcome [4] | Potency [5] | Potency [6] | Potency [7] | Potency [8]

Cc1cc(Cn2cnc3c2CC(C(=O)O)N(C(=O)C(c2ccccc2)c2ccccc2)C3)ccc1N(C)C (stereo not drawn)
inactive: outcome [1] | Potency [2] | Potency [3] | outcome [4] | Potency [5] | Potency [6] | Potency [7] | Potency [8]

CC(=O)OC[C@]12[C@H](OC(C)=O)[C@H](OC(=O)c3ccccc3)[C@@H]3[C@@H](OC(C)=O)[C@]1(OC3(C)C)[C@H](C)C[C@H](OC(=O)c1ccccc1)[C@@H]2OC(=O)c1ccccc1
inactive: outcome [1] inactive [at 17.4 µM] | Potency [2] | Potency [3] | outcome [4] | Potency [5] | Potency [6] | Potency [7] | Potency [8]

CC1(C)CC[C@]2(C(=O)OC3OC(CO)C(O)C(O)C3O)CC[C@]3(C)C(=CCC4[C@@]5(C)C[C@@H](O)[C@H](OC6OC(C(=O)O)C(O)C(O)C6O)C(C)(C)C5CC[C@]43C)[C@@H]2C1 (stereo partly drawn)
inactive: outcome [1] inactive [at 9.27 µM] | activity change, negative = cytotoxicity [2] 5.49% [at 11.6 µM] | activity change, negative = cytotoxicity [3] -8.39% [at 11.6 µM] | activity change, negative = cytotoxicity [4] 3.29% [at 11.6 µM] | activity change, negative = cytotoxicity [5] -0.905% [at 11.6 µM] | activity change, negative = cytotoxicity [6] 5.76% [at 11.6 µM] | activity change, negative = cytotoxicity [7] -2.17% [at 11.6 µM] | activity change, negative = cytotoxicity [8] 17.5% [at 11.6 µM]

CC1(C)CCC[C@]2(C)C1CC=C(CO)[C@H]2CC/C(=C/CO)CO (stereo partly drawn)
inactive: outcome [1] | Potency [2] | Potency [3] | outcome [4] | Potency [5] | Potency [6] | Potency [7] | Potency [8]

CCC(C)C(=O)O[C@H]1C[C@](C)(O)[C@]23OC(C)(C)[C@H](C[C@H](OC(=O)c4ccccc4)[C@]2(COC(C)=O)[C@H]1OC(=O)C(C)CC)[C@H]3OC(C)=O (stereo partly drawn)
inactive: outcome [1] inactive [at 17.4 µM] | Potency [2] | Potency [3] | outcome [4] | Potency [5] | Potency [6] | Potency [7] | Potency [8]

C=CC(C)(O)CC/C=C(\C)COC1O[C@H](CO)[C@@H](O)[C@H](O)[C@H]1O (stereo partly drawn)
inactive: outcome [1] | Potency [2] | Potency [3] | outcome [4] | Potency [5] | Potency [6] | Potency [7] | Potency [8]

CC1=C2C[C@@]3(C)C(CCC[C@@H]3C)C(O)C2(O)OC1=O (stereo partly drawn)
inactive: outcome [1] | Potency [2] | Potency [3] | outcome [4] | Potency [5] | Potency [6] | Potency [7] | Potency [8]

CC(C)=CCc1c(O)cc2oc3cc(C)cc(O)c3c2c1C
inactive: outcome [1] | Potency [2] | Potency [3] | outcome [4] | Potency [5] | Potency [6] | Potency [7] | Potency [8]

C=C(C)C1CCC2(C(=O)OC3OC(COC4OC(CO)C(O)C(O)C4O)C(OC4OC(C)C(O)C(O)C4O)C(O)C3O)CCC3(C(=O)O)C(CCC4C5(C)CCC(=O)C(C)(C)C5CCC43C)C12 (stereo not drawn)
inactive: outcome [1] inactive [at 9.27 µM] | activity change, negative = cytotoxicity [2] 2.12% [at 11.6 µM] | activity change, negative = cytotoxicity [3] 1.66% [at 11.6 µM] | activity change, negative = cytotoxicity [4] -3.34% [at 11.6 µM] | activity change, negative = cytotoxicity [5] -14% [at 11.6 µM] | activity change, negative = cytotoxicity [6] 1.62% [at 11.6 µM] | activity change, negative = cytotoxicity [7] 0.77% [at 11.6 µM] | activity change, negative = cytotoxicity [8] -1.16% [at 11.6 µM]

CC1=C2CC(C)(C)CC2C(O)C2=C(C1)C(=O)OC2O (stereo not drawn)
inactive: outcome [1] | Potency [2] | Potency [3] | outcome [4] | Potency [5] | Potency [6] | Potency [7] | Potency [8]

COC(=O)C1=COC(OC2OC(CO)C(O)C(O)C2O)C2C(COC(=O)/C=C/c3ccc(O)cc3)C(O)C(O)C12 (stereo not drawn)
inactive: outcome [1] inactive [at 17.4 µM] | Potency [2] | Potency [3] | outcome [4] | Potency [5] | Potency [6] | Potency [7] | Potency [8]

COC(O)(CC(C)C)C1Oc2cc(C)[nH]c(=O)c2O1 (stereo not drawn)
inactive: outcome [1] | Potency [2] | Potency [3] | outcome [4] | Potency [5] | Potency [6] | Potency [7] | Potency [8]

CSCC[C@H](NC(=O)[C@H](CO)NC(=O)[C@H](CCC(=O)O)NC(C)=O)C(=O)N[C@H](C=O)CC(=O)O (Ac-ESMD-aldehyde)
inactive: outcome [1] inactive [at 9.27 µM] | activity change, negative = cytotoxicity [2] 13.1% [at 11.6 µM] | activity change, negative = cytotoxicity [3] 15.6% [at 11.6 µM] | activity change, negative = cytotoxicity [4] 18.4% [at 11.6 µM] | activity change, negative = cytotoxicity [5] 5.54% [at 11.6 µM] | activity change, negative = cytotoxicity [6] 13.1% [at 11.6 µM] | activity change, negative = cytotoxicity [7] 8.08% [at 11.6 µM] | activity change, negative = cytotoxicity [8] 19.7% [at 11.6 µM]

CC(=O)OC/C(=C/C(=O)O)CC[C@@H]1C(CO)=CC[C@@H]2C(C)(C)CCC[C@@]12C
inactive: outcome [1] | Potency [2] | Potency [3] | outcome [4] | Potency [5] | Potency [6] | Potency [7] | Potency [8]

COc1cc(/C=C/C(=O)OC[C@H]2O[C@@H](OC3CC(C)=C(C(=O)O)C(C)(C)C3)[C@H](O)[C@@H](O)[C@@H]2O)cc(OC)c1O (stereo partly drawn)
inactive: outcome [1] inactive [at 17.4 µM] | Potency [2] | Potency [3] | outcome [4] | Potency [5] | Potency [6] | Potency [7] | Potency [8]
